Compound activity from PubChem BioAssay.
Hits are enriched below; roughly 7% of the tested compounds scored in any of these assays.
BAZ2B inh = blocks human BAZ2B; Q9UIF8; AlphaScreen BAZ2B-H3K14Ac peptide displacement; Potency, µM (titrated, usually from 114 µM), for the others: at the top dose activity change, negative = inhibition, hits mostly inhibitors; actives 4.4% (n = 360,000); further: potency means the concentration at half of the fitted maximal effect; on the % scale 0 is the no-effect control and ±100 the full control effect; nearly all actives have a fitted effect of over 60% in size
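BAZ2B (50 nM) with biotin-H3(5-23)K14Ac peptide (50 nM) in PBS pH 7.4, 0.01% Tween-20, preformed 30 min, then compound 30 min at room temperature; top concentration 110uM. AlphaScreen streptavidin donor/nickel chelate acceptor beads (10 ug/mL final), 20 min dark, signal read.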
HP1b chromo inh = blocks HP1-beta chromodomain binding to methylated histone tails | P83916 | AlphaScreen HP1-beta / biotin-H3K9me3 peptide binding | Potency, µM (highest dose often 114 µM), for the others: at the top dose activity change, negative = inhibition, hits mostly inhibitors | actives 0.56% (n = 390,000) | AID 540317; further: potency means the concentration at half of the fitted maximal effect; nearly all actives have a fitted effect of over 70% in size
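HP1-beta protein (50 nM final) preincubated 30 min at room temperature with biotinylated H3(1-18)K9me3 peptide (50 nM) in PBS pH 7.4, 0.01% Tween-20, then compound added for 30 min. AlphaScreen streptavidin donor/nickel chelate acceptor beads (10 ug/mL final), 30 min dark, luminescence read.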
PLK1 PBD inh = PLK1 (human) polo-box domain binding inhibition. Plk1 PBD binding of FITC phosphopeptide, fluorescence polarization. Potency, µM, for inactives: max response, negative = inhibition, most hits filed as inhibitors. actives 2.8% (n = 360,000). AID 720504; further: potency means the concentration at half of the fitted maximal effect; series mostly up to about 57 µM; on the % scale 0 is the no-effect control and ±100 the full control effect; nearly all actives have a fitted effect of over 65% in size
GCN5L2 inh = blocks human GCN5L2 histone acetyltransferase | GCN5L2 HAT assay, ThioGlo1 CoA-SH fluorescence | Q92830 | AID 504327 | actives 0.21% (n = 390,000) | Potency, µM (titrated, usually from 58.9 µM), for the others: at the top dose activity change, negative = inhibition, most hits filed as inhibitors; further: potency means the concentration at half of the fitted maximal effect; on the % scale 0 is the no-effect control and ±100 the full control effect
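Fluorescence readout, Ex340nm/Em540nm: ThioGlo1 (50uM final) reacts with free CoA thiol released as 20nM GCN5L2 acetylates H3(1-25) peptide (75uM) using acetyl-CoA (70uM). Compound and enzyme sat 15 min beforehand; 20 min room-temperature reaction.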
JMJD2A Tudor inh = JMJD2A Tudor domain (human) inhibition | AlphaScreen JMJD2A-Tudor / H3K4me3 peptide binding | actives 4.4% (n = 390,000) | Potency, µM (top dose mostly 114 µM), for inactives: top-dose activity change, negative = inhibition, actives largely listed as inhibitors | AID 504339 | O75164; further: potency means the concentration at half of the fitted maximal effect; on the % scale 0 is the no-effect control and ±100 the full control effect; nearly all actives have a fitted effect of over 50% in size
PI5P4K alpha inh = inhibitors of human PI5P4K alpha; P48426; PI5P4Kalpha enzyme, ADP-Glo luminescence, 60 min; stronger effect = lower value; max response, %; actives 1.2% (n = 330,000); active means max response of -50% or lower; inconclusive means between -30% and -50%; inactive means -30% or higher; further: value at the top dose of about 77 µM; on the % scale 0 is the no-effect control and ±100 the full control effect
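qHTS, 1536-well: enzyme/substrate mix, compound by pin tool, 5 microM ATP final; RT 60 min; ADP-Glo reagents 1 (45 min) then 2 (30 min); luminescence.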
The depositor's hits bear a star; ? = inconclusive; . = not tested or not shown; [ ] = dose if it differs, or a comment. Unless noted, the call rests on the fitted dose curve; in most records, active means well fitted curve in the direction sought with a large enough effect; inconclusive means small, poorly fitted or top-dose-only effect, or another doubt; inactive means no such curve, though single readings can be large; an effect the other way counts as inactive or inconclusive.

SMILES	BAZ2B inh	HP1b chromo inh	PLK1 PBD inh	GCN5L2 inh	JMJD2A Tudor inh	PI5P4K alpha inh
O=C(/C=C/c1ccccc1)NC(NC(=S)Nc1ccc(Cl)cc1Cl)C(Cl)(Cl)Cl (configuration not stated)	-3%	?	13µM*	-5%	-29%	-15
Cc1cccc(NC(=O)c2ccccc2NC(=O)C2CCCCC2)c1C	50µM*	0%	-10%	-25%	-13%	.
Cc1cccc(Nc2nc(C#N)nc(NC3CCCC3)n2)c1	.	.	.	.	3%	.
COc1ccccc1CNC(=O)CCNS(=O)(=O)c1cc(Br)cnc1N	-13%	21%	27µM*	-9%	?	-12
C[C@H](NC(=O)c1nc[nH]c1C(=O)N1CCNCC1)C(=O)OC(C)(C)C	50µM*	16%	-4%	0%	35µM*	-6
COc1ccc(CCNC(=O)CCn2c(=O)c3ccccc3n(Cc3ccccc3F)c2=O)cc1OC	3%	21%	.	-1%	-13%	.
CCOC(=O)C1(Cc2cccc(OC)c2)CCCN(Cc2nccn2CC)C1 (configuration not stated)	-24%	12%	-16%	23%	-21%	0
CCOc1ccc2nc(N=NC3=C(O)CC(C)(C)CC3=O)sc2c1	45µM*	?	0%	-2%	?	-1
O=C(CSc1nc2ccccc2nc1Cc1ccc(Cl)cc1)N1CCCc2ccccc21	9%	27%[57 µM]	.	-11%	-14%	.
COc1cc(/C=N/NC(=O)c2ccc3ccccc3c2)ccc1Oc1ccc([N+](=O)[O-])cn1	-32%	12%	-11%	-15%	25µM*	-1
CCOc1cc(/C=C2\NC(=O)NC2=O)ccc1OC(C)C(=O)O (configuration not stated)	2%	52%	-13%	-10%	-4%	-7
COc1ccc(Nc2c(-c3ccc(C)o3)nc3ccccn23)cc1	.	-18%	.	.	?	.
